# Test results taken from PubChem BioAssay AID720697 (Broad Institute, 2013).
# Potency and affinity values are given separately. Results filed as inconclusive are left out. Values without a mark were called inactive.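 How the source made its calls: active means signal loss with fitted half-maximal concentration at or below twice the top valid tested dose in every test run; inconclusive means runs disagree, flat 30 to 70% signal loss, or poor fit; inactive means all runs flat, opposite direction, or potency beyond limit.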
# Experiment: general mammalian cell viability loss – inhibitor set, cherry-pick, set 2, cytotoxicity control for miR-122 modulator project, dose response (AID 720697);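 further: 0% = median of neutral control wells and -100% = MG132 positive control wells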
# Conditions: HEK293T viability, CellTiter-Glo luminescence, 48 h; series mostly up to 26 µM; activity change, negative = cytotoxicity: at the top concentration
row,SMILES,"activity change, negative = cytotoxicity"
1,C[C@@H]1CN([C@@H](C)CO)S(=O)(=O)c2ccc(C#Cc3ccncc3)cc2O[C@@H]1CN(C)C(=O)C1CCOCC1,123%
2,CNC(=O)C[C@H]1CC[C@@H]2[C@H](COc3ccc(NC(=O)c4ccc(OC)cc4)cc3C(=O)N2C)O1,61.1%
3,C/C=C/c1ccc2c(c1)O[C@H](CN(C)C(=O)Cc1cccnc1)[C@H](C)CN([C@H](C)CO)S2(=O)=O,132%
4,COCC(=O)Nc1ccc2c(c1)C(=O)N(C)[C@@H]1CC[C@@H](CC(=O)NC3CCCC3)O[C@@H]1CO2,69.4% [at 23.5 µM]
5,CN1C(=O)c2cc(NC(=O)Nc3cccc(Cl)c3)ccc2OC[C@H]2O[C@@H](CC(=O)NCCc3ccncc3)CC[C@H]21,50.4% [at 23.5 µM]
6,CN1C(=O)c2cc(NC(=O)c3cccs3)ccc2OC[C@@H]2O[C@@H](CC(=O)O)CC[C@@H]21,37.2%
7,C[C@@H]1CN([C@@H](C)CO)S(=O)(=O)c2ccc(C3=CCCC3)cc2O[C@@H]1CN(C)C(=O)c1ccc(F)cc1,90.9%
8,CO[C@@H]1CN(C)C(=O)c2cc(NC(=O)Nc3cc(Cl)cc(Cl)c3)ccc2OC[C@H](C)NC[C@H]1C,10.9%
9,COc1ccc(C#Cc2ccc3c(c2)O[C@H](CN(C)C(=O)CN2CCOCC2)[C@H](C)CN([C@@H](C)CO)S3(=O)=O)cc1,86.8%
10,CC(C)C(=O)Nc1ccc2c(c1)C(=O)N(C)[C@@H]1CC[C@@H](CC(=O)NCC3CC3)O[C@H]1CO2,51.9%
11,CC(C)C(=O)Nc1ccc2c(c1)C(=O)N(C)[C@@H]1CC[C@@H](CC(=O)N[C@H](C)c3ccccc3)O[C@@H]1CO2,50.7% [at 23.5 µM]
